Hit rate of the full screen: of about 52,000 compounds, about 4,300 (8.3%) were called active. Cut-off read from the data, not from the text of the source: active = survival mostly below about 52% (no sharp cut-off); inactive = mostly above about 56%. Shown is part of a subset that was picked to be rich in actives.

In the assay the test system is DeltatarO mutant. The experiment in a line: growth inhibition of S. aureus wild type versus tarO mutant, primary screen, teichoic acid synthesis inhibitors, RN4220, OD600 (AID 463173). The conditions noted are these: OD600, 18 h, stronger effect = lower value, screened at 18.75 µg/mL (by protocol).
As to `Cc1cccc(C)c1NC(=O)Cn1cc(C(=O)C2CC2)c2ccccc21`, the survival is 67% (inactive).

For the molecule `COc1ccc(NC(=O)Cn2ccn(-c3ccc(C)c(C)c3)c(=O)c2=O)cc1Cl`, the survival was 72% (inactive).

With `Cc1ccc(NC(=O)Cn2cc(S(=O)(=O)c3ccc(C)cc3)c(=O)c3cc4c(cc32)OCO4)cc1`, the survival was 58% (inactive).

For `CCOc1ccc(CCNS(=O)(=O)c2c(C)nc3sc(C)cn3c2=O)cc1OCC`, the survival is 58% (inactive).

For the molecule `CS(=O)(=O)N1CCc2cc(C(=O)NCc3ccccc3)ccc21`, the survival was 81% (inactive).

On to `COc1ccc(Cn2cc(C(=O)c3ccc(C)cc3)c(=O)c3cc(OC)c(OC)cc32)cc1`, for which the survival is 93% (inactive).

In the case of `Cc1cccc(N(CC(=O)N(C)Cc2ccccc2)S(=O)(=O)c2ccccc2)c1C`, the survival is 47% (inactive).

Consider `O=c1c2oc3ccccc3c2n(Cc2cccc(F)c2)c(=O)n1Cc1ccco1`, for which the survival was 75% (inactive).

In the case of `CCOc1ccc(NC(=O)Cn2c(=O)n(-c3ccccc3)c(=O)c3ccc(C(=O)NCc4ccc5c(c4)OCO5)cc32)cc1`, the survival was 107% (inactive).

In the case of `CCc1ccc(NC(=O)Cn2c(=O)n(-c3cc(C)cc(C)c3)c(=O)c3oc4ccccc4c32)cc1`, the survival is 73% (inactive).

On to `COc1ccc(-n2c(SCC(=O)NC3CCCCC3)nc3c([nH]c4ccccc43)c2=O)cc1`, for which the survival was 37% (active).

Regarding `CCOC(=O)c1nc(Nc2ccc(Cl)cc2)c2c(C)noc2n1`, the survival was 68% (inactive).

In the case of `CC(=O)N1CCN(c2ccc(NC(=O)COc3ccc(Cl)c(C)c3)cc2)CC1`, the survival is 68% (inactive).

With `Cc1nn2c(C)c(C(=O)NCCc3ccccc3)cnc2c1-c1ccccc1`, the survival is 81% (inactive).

Take `CC1CCN(c2nc3ccccc3nc2C(F)(F)F)CC1`: the survival was 75% (inactive).

With `Cc1ccc(C(C)C)c(OCCCn2c(=O)oc3ccc(C)cc32)c1`, the survival is -5% (active).

In the case of `O=C(NC1CCCCCC1)c1ccc2c(c1)sc1nc(-c3ccccc3)cn12`, the survival is 55% (inactive).

Consider `CC(=O)c1ccc(N2CCN(c3ncnc4c3nc3n4CCCC3)CC2)cc1`, for which the survival is 75% (inactive).

As for `Cc1ccc(S(=O)(=O)C(CNC(=O)c2ccc(C(F)(F)F)cc2)c2ccco2)cc1` (configuration not stated), the survival was 130% (inactive).

Regarding `Cc1ccccc1-c1nnc(CN2CCN(c3cc(Cl)ccc3C)CC2)o1`, the survival is 74% (inactive).

Take `Cc1c(-c2ccccc2)nc2ccccc2c1C(=O)O`: the survival was 95% (inactive).

For the molecule `COc1ccc(CCNc2oc(COc3ccc(Cl)cc3)nc2C#N)cc1OC`, the survival is 74% (inactive).

Regarding `COc1ccccc1CNC(=O)Cn1nc(C)n2cccc2c1=O`, the survival was 94% (inactive).

With `Cc1ccc(CCNC(=O)c2cc3cc4cc(C)ccc4nc3s2)cc1`, the survival is 46% (active).

As for `Cc1ccc(Cn2c(CO)cnc2SCC(=O)NCc2ccccc2Cl)cc1`, the survival is 73% (inactive).

Turning to `Cc1ccc(NC(=O)CSc2nnc3scc(-c4ccc(Cl)cc4)n23)cc1`, the survival was 49% (inactive).

Take `O=[N+]([O-])c1ccc(S(=O)(=O)N2CCn3cccc3C2c2ccc(Br)cc2)cc1` (configuration not stated): the survival is 75% (inactive).

In the case of `Cc1ccc2c(=O)cc(C(=O)Nc3ccc(S(=O)(=O)N(C)c4ccccc4)cc3)oc2c1C`, the survival is 50% (active).

As to `Cc1ccccc1NC(=O)c1sc2nc(-c3ccncc3)ccc2c1N`, the survival was 39% (inactive).

For the molecule `O=C(Cn1c(=O)oc2cc(S(=O)(=O)NCc3ccccc3)ccc21)Nc1cccc(F)c1`, the survival is 78% (inactive).

With `O=C(Cn1cc(SCc2c(F)cccc2Cl)c2ccccc21)N1CCCC1`, the survival is 74% (inactive).

As to `CCOC(=O)C1CCCN(S(=O)(=O)c2ccc(N3CCCCS3(=O)=O)cc2)C1` (configuration not stated), the survival was 55% (inactive).

For `CCN1CCN(C(=O)c2ccc3c(c2)N(Cc2ccccc2)C(=O)c2ccccc2S3(=O)=O)CC1`, the survival was 129% (inactive).

With `COc1cc(C)ccc1OCCSc1nc2ccc(NC(=O)c3cccs3)cc2s1`, the survival was 72% (inactive).

As to `CC(C)(C)c1ccc(OCC(=O)N2CCC(c3nc4ccccc4s3)CC2)cc1`, the survival is 84% (inactive).

For the molecule `Cc1cccc(CC(=O)N2CC(=O)Nc3ccc(F)cc3C2c2ccccc2)c1` (configuration not stated), the survival is 53% (active).

For the molecule `COc1ccc(NC(=O)c2cnc(N3CCCCC3)c3ccccc23)cc1Cl`, the survival was 78% (inactive).

With `CCC1CN(S(=O)(=O)c2cc(-c3cc(C)no3)ccc2C)c2cc(C)ccc2O1` (configuration not stated), the survival was 52% (active).

`CCCNC(=O)c1c(NC(=O)c2ccccc2)sc2c1CCC(C(C)(C)C)C2` (configuration not stated): the survival was 9% (active).

As for `CC(C)C(=O)c1cn(CC(=O)NCc2cccs2)c2ccccc12`, the survival was 88% (inactive).

In the case of `Cc1cccc(-c2nc3cc(NC(=O)COc4ccccc4F)ccc3o2)c1`, the survival was 103% (inactive).

On to `Cc1cccc(-c2c3c(nc4ncnn24)-c2ccccc2C3=O)c1`, for which the survival is 74% (inactive).

In the case of `COc1ccc(N2CC(NC(=O)c3ccco3)CC2=O)cc1` (configuration not stated), the survival is 58% (inactive).

In the case of `O=C1CS(=O)(=O)C2(C(=O)N(Cc3ccc(F)cc3)c3ccccc32)N1c1cccc(C(F)(F)F)c1` (configuration not stated), the survival is 124% (inactive).

For the molecule `COc1cc(C2Nc3c(C)cc(C)cc3-c3cc(C)nn32)cc(OC)c1O` (configuration not stated), the survival was 131% (inactive).

As for `N#CC(C#N)=C(C(C#N)=C1Nc2ccccc2N1)c1ccccc1F`, the survival is 59% (inactive).

As to `COCC(=O)Nc1cccc(-c2nc3cccnc3s2)c1`, the survival is 68% (inactive).

As for `COc1ccc(C(C(=O)NCc2ccccc2)N(C(=O)Cn2nnc3ccccc32)c2ccc(F)cc2)cc1` (configuration not stated), the survival was 49% (inactive).

Consider `Cc1ccc2nc(COc3ccccc3NC(=O)c3ccccc3F)cc(=O)n2c1`, for which the survival was 85% (inactive).

Turning to `CCOC(=O)c1ccccc1NC(=O)CSc1ccc(-c2sc(-c3ccccc3)nc2C)nn1`, the survival was 34% (inactive).

As to `CCOC(=O)N1CCN(Cc2nc3cc(NC(=O)C(C)C)ccc3n2C(C)C)CC1`, the survival was 68% (inactive).

As to `CC(C)c1ccc2oc(-c3cc(NC(=O)c4cccnc4)ccc3Cl)nc2c1`, the survival is -2% (active).

For `Cc1cccc(C(=O)Nc2ccc3oc(-c4cccc5c(Br)cccc45)nc3c2)c1`, the survival was 67% (inactive).

For `Cc1ccc(-n2c(=O)cc(N3CCN(c4ccccc4Cl)CC3)[nH]c2=O)cc1`, the survival was 25% (active).

As for `CCC(C)NC(=O)CSc1c2c(nc3cc(Cl)ccc13)CCCC2` (configuration not stated), the survival was 82% (inactive).

In the case of `CCCOc1ccc(C2c3c(oc4ccccc4c3=O)C(=O)N2c2nnc(C(C)C)s2)cc1` (configuration not stated), the survival is 58% (active).

With `COc1cccc(NC(=O)Nc2ccc3snnc3c2)c1`, the survival was 68% (inactive).

The record behind these values is PubChem BioAssay AID463173 (ICCB-Longwood Screening Facility, Harvard Medical School, 2010).
